# Laboratory results: PubChem BioAssay AID1159580 (chemical genetic matrix, 2015)
# The campaign covered roughly 5,500 compounds. About 2,000 (36%) were called active. Another 18% or so got no clear call; they are omitted. Rule as the data show it: active = normalized growth mostly below about 0.91 (no sharp cut-off); inconclusive = no clear call, values can overlap the other calls; inactive = mostly above about 0.92. This is one part of the list.
# Test: chemical genetic growth profiling, strain panel (AID 1159580);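 also: tested at 20 µM; growth read once vehicle control cultures reached saturation at 30 °C; 1 = growth at the plate median or of vehicle wells; lower values mean less growth of the strain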
# Conditions: growth OD
compound,measurement,setting,value
COc1cc(OC)c2c(=O)c(O)c(-c3ccc(OC)c(OC)c3)oc2c1,normalized growth,"S. cerevisiae deletion strains, locus YKL009W, strain mrt4, hits give low values",1.45 [resistant] (active)
same,normalized growth,"S. cerevisiae deletion strains, locus YKL068W, hits give low values",0.994 (inactive)
same,normalized growth,"S. cerevisiae deletion strains, locus YKL085W, strain MDH1 (second series), hits give low values",1.05 (inactive)
same,normalized growth,"S. cerevisiae deletion strains, locus YKL085W, strain MDH1, hits give low values",1.05 (inactive)
same,normalized growth,"S. cerevisiae deletion strains, locus YKL160W, strain elf1, hits give low values",0.922 (inactive)
same,normalized growth,"S. cerevisiae deletion strains, locus YKL190W, strain CNB1, hits give low values",0.202 (active)
same,normalized growth,"S. cerevisiae deletion strains, locus YKR001C, strain vps1, hits give low values",0.738 (active)
same,normalized growth,"S. cerevisiae deletion strains, locus YKR026C, strain gcn3, hits give low values",0.959 (inactive)
same,normalized growth,"S. cerevisiae deletion strains, locus YKR091W, strain srl3, hits give low values",0.953 (inactive)
same,normalized growth,"S. cerevisiae deletion strains, locus YLL001W, strain dnm1, hits give low values",0.906 (inactive)
same,normalized growth,"S. cerevisiae deletion strains, locus YLL026W, hits give low values",0.972 (inactive)
same,normalized growth,"S. cerevisiae deletion strains, locus YLL041C, strain sdh2, hits give low values",0.933 (inactive)
same,normalized growth,"S. cerevisiae deletion strains, locus YLR027C, strain aat2, hits give low values",0.92 (active)
same,normalized growth,"S. cerevisiae deletion strains, locus YLR039C, strain RIC1, hits give low values",0.227 (active)
same,normalized growth,"S. cerevisiae deletion strains, locus YLR058C, strain SHM2, hits give low values",0.295 (active)
same,normalized growth,"S. cerevisiae deletion strains, locus YLR102C, strain apc9, hits give low values",0.929 (inactive)
same,normalized growth,"S. cerevisiae deletion strains, locus YLR113W, strain HOG1, hits give low values",0.944 (inactive)
same,normalized growth,"S. cerevisiae deletion strains, locus YLR221C, strain rsa3, hits give low values",0.865 (active)
same,normalized growth,"S. cerevisiae deletion strains, locus YLR258W, strain gsy2, hits give low values",0.917 (inactive)
same,normalized growth,"S. cerevisiae deletion strains, locus YLR262C, strain YPT6 (second series), hits give low values",0.655 (active)
same,normalized growth,"S. cerevisiae deletion strains, locus YLR262C, strain YPT6, hits give low values",0.374 (active)
same,normalized growth,"S. cerevisiae deletion strains, locus YLR268W, strain sec22, hits give low values",0.558 (active)
same,normalized growth,"S. cerevisiae deletion strains, locus YLR320W, strain mms22, hits give low values",0.853 (active)
same,normalized growth,"S. cerevisiae deletion strains, locus YLR342W, strain FKS1 (second series), hits give low values",0.341 (active)
same,normalized growth,"S. cerevisiae deletion strains, locus YLR342W, strain FKS1, hits give low values",0.875 (active)
same,normalized growth,"S. cerevisiae deletion strains, locus YLR357W, strain rsc2, hits give low values",0.705 (active)
same,normalized growth,"S. cerevisiae deletion strains, locus YLR370C, strain arc18, hits give low values",0.967 (inactive)
same,normalized growth,"S. cerevisiae deletion strains, locus YLR371W, strain rom2, hits give low values",0.645 (active)
same,normalized growth,"S. cerevisiae deletion strains, locus YLR384C, strain iki3, hits give low values",0.942 (inactive)
same,normalized growth,"S. cerevisiae deletion strains, locus YLR418C, strain cdc73, hits give low values",0.559 (active)
same,normalized growth,"S. cerevisiae deletion strains, locus YML016C, strain PPZ1, hits give low values",0.155 (active)
same,normalized growth,"S. cerevisiae deletion strains, locus YML032C, strain rad52, hits give low values",0.91 (inactive)
same,normalized growth,"S. cerevisiae deletion strains, locus YML120C, strain ndi1, hits give low values",0.948 (inactive)
same,normalized growth,"S. cerevisiae deletion strains, locus YML124C, strain tub3, hits give low values",0.845 (active)
same,normalized growth,"S. cerevisiae deletion strains, locus YMR058W, strain fet3, hits give low values",0.35 (active)
same,normalized growth,"S. cerevisiae deletion strains, locus YMR078C, strain ctf18, hits give low values",0.957 (inactive)
same,normalized growth,"S. cerevisiae deletion strains, locus YMR125W, strain sto1, hits give low values",0.982 (inactive)
same,normalized growth,"S. cerevisiae deletion strains, locus YMR129W, hits give low values",0.954 (inactive)
same,normalized growth,"S. cerevisiae deletion strains, locus YMR205C, strain PFK2, hits give low values",0.696 (active)
same,normalized growth,"S. cerevisiae deletion strains, locus YMR223W, strain ubp8, hits give low values",0.759 (active)
same,normalized growth,"S. cerevisiae deletion strains, locus YMR231W, strain pep5, hits give low values",0.973 (inactive)
same,normalized growth,"S. cerevisiae deletion strains, locus YMR307W, strain GAS1, hits give low values",0.381 (active)
same,normalized growth,"S. cerevisiae deletion strains, locus YNL067W, strain RPL9B, hits give low values",0.438 (active)
same,normalized growth,"S. cerevisiae deletion strains, locus YNL071W, strain lat1, hits give low values",0.975 (inactive)
same,normalized growth,"S. cerevisiae deletion strains, locus YNL153C, strain GIM3, hits give low values",0.446 (active)
same,normalized growth,"S. cerevisiae deletion strains, locus YNL183C, strain NPR1, hits give low values",0.941 (inactive)
same,normalized growth,"S. cerevisiae deletion strains, locus YNL209W, strain ssb2, hits give low values",0.572 (active)
same,normalized growth,"S. cerevisiae deletion strains, locus YNL233W, strain BNI4, hits give low values",0.601 (active)
same,normalized growth,"S. cerevisiae deletion strains, locus YNL248C, strain rpa49, hits give low values",0.951 (inactive)
same,normalized growth,"S. cerevisiae deletion strains, locus YNL250W, strain rad50, hits give low values",1.01 (inactive)
same,normalized growth,"S. cerevisiae deletion strains, locus YNL271C, strain bni1, hits give low values",0.922 (inactive)
same,normalized growth,"S. cerevisiae deletion strains, locus YNL298W, strain CLA4, hits give low values",0.975 (inactive)
same,normalized growth,"S. cerevisiae deletion strains, locus YNL307C, strain MCK1, hits give low values",0.893 (active)
same,normalized growth,"S. cerevisiae deletion strains, locus YNL322C, strain KRE1 (second series), hits give low values",0.961 (inactive)
same,normalized growth,"S. cerevisiae deletion strains, locus YNR049C, strain mso1, hits give low values",0.968 (inactive)
same,normalized growth,"S. cerevisiae deletion strains, locus YNR052C, strain pop2, hits give low values",0.761 (active)
same,normalized growth,"S. cerevisiae deletion strains, locus YOL012C, strain htz1",0.232 (inactive)
same,normalized growth,"S. cerevisiae deletion strains, locus YOL147C, strain pex11, hits give low values",0.813 (active)
same,normalized growth,"S. cerevisiae deletion strains, locus YOR001W, strain rrp6, hits give low values",0.922 (inactive)
same,normalized growth,"S. cerevisiae deletion strains, locus YOR061W, strain CKA2, hits give low values",0.285 (active)
same,normalized growth,"S. cerevisiae deletion strains, locus YOR069W, strain VPS5, hits give low values",0.458 (active)
same,normalized growth,"S. cerevisiae deletion strains, locus YOR070C, strain gyp1, hits give low values",0.968 (inactive)
same,normalized growth,"S. cerevisiae deletion strains, locus YOR080W, strain dia2, hits give low values",0.942 (inactive)
same,normalized growth,"S. cerevisiae deletion strains, locus YOR083W, strain WHI5, hits give low values",0.884 (active)
same,normalized growth,"S. cerevisiae deletion strains, locus YOR106W, strain vam3, hits give low values",0.616 (active)
same,normalized growth,"S. cerevisiae deletion strains, locus YOR136W, strain idh2, hits give low values",0.871 (active)
same,normalized growth,"S. cerevisiae deletion strains, locus YOR144C, strain elg1, hits give low values",0.788 (active)
same,normalized growth,"S. cerevisiae deletion strains, locus YOR184W, strain ser1, hits give low values",0.683 (active)
same,normalized growth,"S. cerevisiae deletion strains, locus YOR231W, strain MKK1, hits give low values",0.991 (inactive)
same,normalized growth,"S. cerevisiae deletion strains, locus YOR265W, strain rbl2, hits give low values",0.94 (inactive)
same,normalized growth,"S. cerevisiae deletion strains, locus YOR270C, strain vph1, hits give low values",0.716 (active)
same,normalized growth,"S. cerevisiae deletion strains, locus YOR290C, strain snf2, hits give low values",0.817 (active)
same,normalized growth,"S. cerevisiae deletion strains, locus YOR316C, strain cot1, hits give low values",0.938 (inactive)
same,normalized growth,"S. cerevisiae deletion strains, locus YPL051W, strain arl3, hits give low values",0.763 (active)
same,normalized growth,"S. cerevisiae deletion strains, locus YPL078C, strain atp4, hits give low values",0.958 (inactive)
same,normalized growth,"S. cerevisiae deletion strains, locus YPL106C, strain sse1, hits give low values",0.784 (active)
same,normalized growth,"S. cerevisiae deletion strains, locus YPL240C, strain hsp82, hits give low values",0.92 (active)
same,normalized growth,"S. cerevisiae deletion strains, locus YPL241C, strain CIN2, hits give low values",0.506 (active)
same,normalized growth,"S. cerevisiae deletion strains, locus YPL256C, strain CLN2, hits give low values",0.969 (inactive)
same,normalized growth,"S. cerevisiae deletion strains, locus YPR119W, strain clb2, hits give low values",0.97 (inactive)
same,normalized growth,"S. cerevisiae deletion strains, locus YPR141C, strain kar3, hits give low values",0.996 (inactive)
same,normalized growth,"S. cerevisiae deletion strains, locus YPR163C, strain tif3, hits give low values",0.838 (active)
same,normalized growth,"S. cerevisiae deletion strains, locus YPR167C, strain met16, hits give low values",0.78 (active)
same,normalized growth,"S. cerevisiae deletion strains, strain wtn01, hits give low values",0.66 (active)
same,normalized growth,"S. cerevisiae strains, strain wild type, hits give low values",0.102 (active)
